Source: PubChem BioAssay (EPA / NIEHS)
Inconclusive results are not listed. Active and inactive are the calls of the source. Rule for the calls: active = hit-call score of the fitted dose curve at least 0.9, where 1 is the maximum; inconclusive = response in the unintended direction; inactive = score below 0.9.

Legend:
[1] = TOX21_p53_BLA_p3_viability: Viability Assessment in the Tox21 HCT-116 p53 Agonism Beta-lactamase Assay, Phase 3 (AID 2283593);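 note: cells exposed to compound for 16 h before reading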
Procedure, shortened: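 Cellular ATP was quantified by CellTiter-Glo luminescence, read after 30 min at room temperature. Beforehand, HCT116 cells (4000/well) received compound 5 h post-seeding, 217-fold diluted from DMSO, then incubated 16 h at 37C.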

[2] = TOX21_p53_BLA_p5_viability: Viability Assessment in the Tox21 HCT-116 p53 Agonism Beta-lactamase Assay, Phase 5 (AID 2283600)
Procedure, shortened: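 HCT-116 p53 beta-lactamase reporter cells, 4000/well, were exposed to compound (pin transfer, 217-fold dilution) for 16 hours at 37C. Cellular ATP was read by CellTiter-Glo luminescence after 30 min at room temperature.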

[3] = Tanguay_ZF_120hpf_MORT_legacy: (Legacy) Oregon State University Tanguay Lab 120 Hour Post-fertilization zebrafish Assay for Mortality (AID 2283633)
Procedure, shortened: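 Dechorionated Tropical 5D wild-type zebrafish embryos, one per well from 6 hpf, static exposure in 0.64% DMSO at 28C until 120 hpf. Mortality scored as binary by brightfield microscopy at 24 and 120 hpf.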

[4] = Tanguay_ZF_120hpf_YSE_legacy: (Legacy) Oregon State University Tanguay Lab 120 Hour Post-fertilization zebrafish Assay for Yolk Sac Edema (AID 2283634);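 for AC50: actives raise the incidence of yolk sac edema above the DMSO baseline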
Procedure, shortened: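 Dechorionated Tropical 5D wild-type zebrafish embryos were exposed statically, one per well, from 6 to 120 hpf at 28C in 0.64% DMSO. Yolk sac edema was scored present/absent by brightfield at 120 hpf, and dead embryos were excluded.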

[5] = Tanguay_ZF_120hpf_AXIS_legacy: (Legacy) Oregon State University Tanguay Lab 120 Hour Post-fertilization zebrafish Assay for Body Axis Malformation (AID 2283635);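 for AC50: potency for an increased fraction of larvae scored with body axis malformation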
Procedure, shortened: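 Dechorionated wild-type Tropical 5D zebrafish embryos, one per well, statically exposed from 6 hpf to 120 hpf at 28C in 0.64% DMSO final. Body axis malformation scored present/absent by brightfield microscopy at 120 hpf; dead embryos excluded.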

[6] = Tanguay_ZF_120hpf_EYE_legacy: (Legacy) Oregon State University Tanguay Lab 120 Hour Post-fertilization zebrafish Assay for Eye Malformation (AID 2283636)
Procedure, shortened: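 Read-out is binary presence or absence of eye malformation, scored by brightfield microscopy at 120 hpf. Single larvae were exposed from 6 hpf in embryo medium containing 0.64% DMSO, with DMSO as baseline.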

[7] = target: Cellular tumor antigen p53 (Homo sapiens) (UniProt P04637); assay: TOX21_p53_BLA_p5_ratio: Tox21 HCT-116 p53 Agonism Beta-lactamase Assay, Ratio, Phase 5 (AID 2283599)
Procedure, shortened: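 Beta-lactamase reporter ratio (blue 460 nm over green 530 nm, 405 nm excitation) after 2 h CCF4-AM loading, in HCT-116 cells exposed 16 h at 37 C to compounds pinned at 217-fold dilution. Increases relative to DMSO baseline scored.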

[8] = target: Cellular tumor antigen p53 (Homo sapiens) (UniProt P04637); assay: TOX21_p53_BLA_p4_ratio: Tox21 HCT-116 p53 Agonism Beta-lactamase Assay, Ratio, Phase 4 (AID 2283601)
Procedure, shortened: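 Signal is the blue/green (460nm/530nm) ratio of cleaved versus uncleaved CCF4-AM substrate, read after 2 h substrate loading. Cells were HCT116 carrying the p53-responsive beta-lactamase reporter, dosed 16 h at 37C, 5% CO2; CellTiter-Glo measured in parallel.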

[9] = target: Cellular tumor antigen p53 (Homo sapiens) (UniProt P04637); assay: TOX21_p53_BLA_p3_ratio: Tox21 HCT-116 p53 Agonism Beta-lactamase Assay, Ratio, Phase 3 (AID 2283596)
Procedure, shortened: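 HCT116 p53-bla cells (4000/well) given compound in DMSO (217-fold dilution) after 5 h, incubated 16 h at 37C. CCF4-AM substrate 2 h at room temperature; 460/530 nm emission ratio, gain fitted against DMSO.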

[10] = TOX21_p53_BLA_p4_viability: Viability Assessment in the Tox21 HCT-116 p53 Agonism Beta-lactamase Assay, Phase 4 (AID 2283597);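 note: hits lower the luminescence signal meaning cytotoxicity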
Procedure, shortened: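 HCT-116 p53-bla cells, 4000/well, dosed after 5 h attachment and incubated 16 h at 37 °C, 5% CO2. Viability from CellTiter-Glo ATP luminescence after 30 min at room temperature, taken after the beta-lactamase read; loss of signal indicates cytotoxicity.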

Measured: AC50

Cellular tumor antigen p53 (Homo sapiens), sequence (P04637 whole entry, looked up): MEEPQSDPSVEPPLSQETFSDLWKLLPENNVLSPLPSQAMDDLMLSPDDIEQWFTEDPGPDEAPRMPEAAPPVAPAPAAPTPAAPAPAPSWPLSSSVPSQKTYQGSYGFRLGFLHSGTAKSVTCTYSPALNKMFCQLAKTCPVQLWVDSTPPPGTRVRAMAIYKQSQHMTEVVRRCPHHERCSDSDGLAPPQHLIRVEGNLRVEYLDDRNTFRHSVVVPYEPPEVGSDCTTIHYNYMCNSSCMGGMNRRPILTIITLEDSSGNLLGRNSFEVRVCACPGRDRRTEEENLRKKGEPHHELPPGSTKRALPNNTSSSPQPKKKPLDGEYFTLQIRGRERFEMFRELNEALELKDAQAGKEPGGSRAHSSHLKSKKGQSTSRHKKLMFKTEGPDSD

CCCCC(CC)COC(=O)CCCCCCCCC(=O)OCC(CC)CCCC (centres undefined)
inactive: [1] | [2] | [3] | [4] | [5] | [6]

COc1ccc(/C=C/S(=O)(=O)NC(=O)c2ccc(C)cc2Cl)cc1
inactive: [1] | [2] | [3]
active: [7] 29.5 µM | [8] 21.2 µM

CC1(C)C(=O)N(Br)C(=O)N1Br
inactive: [9] | [10] | [7] | [2] | [8] | [3] | [4] | [5] | [6]

NC(=O)NO
inactive: [10] | [7] | [2] | [8] | [3] | [4] | [5] | [6]

O=C(O)CCN(C1(C(=O)NO)CCCC1)S(=O)(=O)c1ccc(Oc2ccc(F)cc2)cc1
inactive: [1] | [2] | [3] | [4] | [6]

C=CC(=C)CCC=C(C)C
inactive: [10] | [7] | [2] | [8] | [3] | [4] | [5] | [6]

CC[C@H]1CC[C@H](NCc2cc3c(cc2OC)[C@H]2C[C@H]2C(=O)N3C)[C@H](c2ccccc2)N1
inactive: [1] | [8] | [3] | [4] | [5] | [6]

Clc1nc(Cl)c(Cl)c(Cl)c1Cl
inactive: [9] | [10] | [7] | [2] | [8] | [3] | [4] | [5] | [6]

O=C(O)CC(O)C(=O)O (centres undefined)
inactive: [9] | [10] | [7] | [2] | [8] | [3] | [4] | [5] | [6]

COC(=O)CC(=O)OC
inactive: [9] | [10] | [7] | [2] | [8] | [3] | [4] | [5]

CCOCCOCCOCCO
inactive: [7] | [8] | [3] | [4] | [6]

O=C(NS(=O)(=O)/C=C/c1ccccc1)c1ccc(F)cc1Cl
inactive: [3] | [4] | [5] | [6]
active: [9] 24.9 µM | [7] 13.5 µM | [8] 22 µM

O=C(O)c1cccc(Oc2ccccc2)c1
inactive: [9] | [10] | [7] | [8] | [3] | [4] | [6]

CCCCCCCCO
inactive: [1] | [2] | [8] | [3] | [4] | [6]

COCCOCCOCCOC
inactive: [10] | [7] | [2] | [3] | [4] | [6]

CCNc1ccccc1
inactive: [10] | [7] | [8] | [3] | [4] | [5] | [6]

CCCCCCCCCCCCCCCO
inactive: [1] | [7] | [3] | [4] | [5] | [6]

C1=CCCC=CCCC=CCC1
inactive: [10] | [7] | [8] | [3] | [4] | [5] | [6]

CC/C(=C\C(=N/O)C(N)=O)C(C)[N+](=O)[O-] (centres undefined)
inactive: [9] | [10] | [7] | [8] | [3] | [4] | [5] | [6]

On1ccccc1=S
inactive: [10] | [7] | [8] | [3]
active: [4] 0.0413 µM | [5] 0.0354 µM

CCCCCCCCCCCCc1ccccc1
inactive: [1] | [7] | [8] | [3] | [4] | [5] | [6]

CCOC(=O)CC(CC(=O)OCC)(OC(C)=O)C(=O)OCC
inactive: [1] | [2] | [3] | [4] | [5] | [6]

CC(C)=CCC/C(C)=C\CO
inactive: [1] | [10] | [8] | [3] | [4] | [6]

CC[C@H]1OC(=O)[C@H](C)[C@@H](O[C@H]2C[C@@](C)(OC)[C@@H](O)[C@H](C)O2)[C@H](C)[C@@H](O[C@@H]2O[C@H](C)C[C@H](N(C)C)[C@H]2O)[C@](C)(O)C[C@@H](C)C(=O)[C@H](C)[C@@H](O)[C@]1(C)O
inactive: [1] | [7] | [2] | [8] | [3] | [5] | [6]

Cn1c(=O)cc(Oc2ccc(F)cc2F)c2cnc(NCC(C)(C)O)nc21
active: [4] 15.7 µM
inactive: [1] | [10] | [3] | [5] | [6]

CCCN(C1CCN(C(=O)C2CCNCC2)CC1)[C@@H]1CCc2ccc(OC)cc2C1
inactive: [1] | [2] | [8] | [3] | [4] | [5] | [6]

CCOCCO
inactive: [10] | [7] | [2] | [8] | [3] | [4] | [5]
